According to ChEMBL document CHEMBL1201862, “PubChem BioAssay data set” (2004):
The whole screen tested about 400,000 compounds, of which about 2,100 (0.53%) were called active. Inconclusive results (about 14%) are left out. The sample holds actives, similar compounds and a random draw of the others, so the mix is not that of the screen. The rule behind the calls is not given here.

The molecules below were run against Ataxin-2 (Homo sapiens) (UniProt Q99700) (assay: qHTS for Inhibitors of ATXN expression.).
Assay type: functional

Chain of Ataxin-2 (Homo sapiens) (Q99700 whole entry): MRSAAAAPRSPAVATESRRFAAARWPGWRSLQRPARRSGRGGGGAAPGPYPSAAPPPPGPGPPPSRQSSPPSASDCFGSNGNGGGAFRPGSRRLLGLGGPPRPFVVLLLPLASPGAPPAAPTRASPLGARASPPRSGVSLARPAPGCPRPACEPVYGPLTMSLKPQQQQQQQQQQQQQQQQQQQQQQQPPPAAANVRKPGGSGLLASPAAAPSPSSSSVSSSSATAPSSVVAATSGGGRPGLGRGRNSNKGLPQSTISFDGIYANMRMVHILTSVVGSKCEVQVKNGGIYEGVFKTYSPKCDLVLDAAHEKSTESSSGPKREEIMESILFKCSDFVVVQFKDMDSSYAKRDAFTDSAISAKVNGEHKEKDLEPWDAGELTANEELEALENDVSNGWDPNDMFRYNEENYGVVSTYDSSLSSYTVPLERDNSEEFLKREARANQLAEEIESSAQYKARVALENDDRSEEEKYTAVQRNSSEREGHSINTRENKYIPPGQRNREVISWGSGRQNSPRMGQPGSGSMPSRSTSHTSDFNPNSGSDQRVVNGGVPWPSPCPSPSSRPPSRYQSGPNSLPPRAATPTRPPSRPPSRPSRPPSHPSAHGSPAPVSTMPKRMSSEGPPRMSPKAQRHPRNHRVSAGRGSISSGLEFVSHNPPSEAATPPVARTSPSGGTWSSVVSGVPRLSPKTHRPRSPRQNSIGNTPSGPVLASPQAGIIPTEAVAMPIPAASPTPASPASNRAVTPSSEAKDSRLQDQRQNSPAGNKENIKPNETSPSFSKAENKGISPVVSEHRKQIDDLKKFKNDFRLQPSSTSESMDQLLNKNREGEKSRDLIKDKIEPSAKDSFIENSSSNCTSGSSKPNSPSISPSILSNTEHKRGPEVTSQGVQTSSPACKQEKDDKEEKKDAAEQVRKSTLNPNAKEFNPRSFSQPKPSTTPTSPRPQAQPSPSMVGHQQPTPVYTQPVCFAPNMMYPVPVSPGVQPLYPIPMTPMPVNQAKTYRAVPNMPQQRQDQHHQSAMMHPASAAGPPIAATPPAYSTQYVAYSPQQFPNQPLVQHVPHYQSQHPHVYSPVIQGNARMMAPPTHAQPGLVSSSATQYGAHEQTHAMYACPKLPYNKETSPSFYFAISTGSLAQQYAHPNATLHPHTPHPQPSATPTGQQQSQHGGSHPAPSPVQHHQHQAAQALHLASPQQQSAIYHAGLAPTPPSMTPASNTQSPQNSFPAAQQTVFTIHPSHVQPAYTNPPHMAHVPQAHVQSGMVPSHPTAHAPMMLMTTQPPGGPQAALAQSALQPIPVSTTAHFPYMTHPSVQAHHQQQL

SMILES | Potency
COc1ccncc1-c1ccc(C2=CC(=O)CC(C)(C)C2=O)cc1 | 35.5 µM (active)
CC(C)=CCc1c(O)c(CC=C(C)C)c2occ(-c3ccc(O)cc3)c(=O)c2c1O | 39.8 µM (active)
c1ccc(-c2cc(-c3ccc(N4CCOCC4)cc3)nc3ccccc23)cc1 | inactive
C=C(C(=O)c1ccccc1)C(c1ccccc1)C(C)C(=O)c1ccccc1 (stereo unspecified) | 31.6 µM (active)
COCCCNC(=O)/C(C#N)=C/c1c(N2CCN(c3ccccc3)CC2)nc2ccccn2c1=O | inactive
Cc1c(C(=O)Nc2ccc3c(c2)OCCO3)sc2nc(-c3ccccc3)cn12 | 39.8 µM (active)
O=C(/C=C/c1cccc(Cl)c1)OCC(=O)c1ccc[nH]1 | inactive
COc1ccccc1CN1CCc2c([nH]c3ccccc23)C1 | inactive
COc1cccc(NC(=O)CSc2nc3ccc(NC(=O)c4ccco4)cc3s2)c1 | 35.5 µM (active)
O=C(NCc1ccco1)C1CCC(N2C(=O)C3C4CCC(C4)C3C2=O)CC1 (stereo unspecified) | inactive
C[C@H]1C(c2ccc(F)cc2)=NN(c2ccccc2)[C@@H]1CO | inactive
Cc1ccc(NCc2nnc(SCC(=O)O)n2-c2ccc(C)cc2)cc1 | inactive
CC1(C)Cc2c(C#N)c(NCCO)nc(-c3ccco3)c2CO1 | inactive
CNC(=S)N/N=C/c1c2ccccc2c(Cl)c2ccccc12 | inactive
CCCOc1ccc(C2c3c(-c4ccccc4O)n[nH]c3C(=O)N2Cc2cccnc2)cc1 (stereo unspecified) | 35.5 µM (active)
N#CC1=C(N)OC2=C(CC/C2=C\c2ccccc2)C1c1ccccc1 (stereo unspecified) | inactive
CCOCCCn1/c(=N/C(=O)c2cccs2)c(C#N)cc2c(=O)n3ccccc3nc21 | inactive
CN(C)S(=O)(=O)Oc1ccsc1C(=O)Nc1ccc(Br)cc1 | inactive
Cc1ccc2nc(N3CCN(C)CC3)c(C=O)c(=O)n2c1 | inactive
COc1cc(CN2CCCC(CO)(Cc3cccc(Cl)c3)C2)cc(OC)c1O (stereo unspecified) | inactive
Nc1ccccc1SC(CC(=O)c1ccccc1)c1cccc([N+](=O)[O-])c1 (stereo unspecified) | 2.82 µM (active)
Cc1nc(N2N=C(c3ccc(Cl)cc3)CC2c2ccco2)sc1C(=O)N(C)C (stereo unspecified) | inactive

SMILES | Potency
COc1ccc(C#Cc2c(C=O)n(C)c3ccccc23)cc1 | inactive
COc1ccccc1CCN1COc2c(cc3c(C)c(C)c(=O)oc3c2C)C1 | inactive
Cc1ccc(Nc2c(-c3ccsc3)nc3cccc(C)n23)cc1 | 25.1 µM (active)
CCOc1ccc(NC(=O)c2cn(CC(C)C)c(=O)c3c2c2ccccc2n3C)cc1 | 17.8 µM (active)
COc1ccccc1CNC(=O)C(C)Sc1ccc(C)cc1 (stereo unspecified) | inactive
O=C(CNC(=O)c1ccc(Br)o1)NCC1CCCCC1 | inactive
COc1ccc(NC(=O)c2c(NCc3cccc(F)c3)sc3c2CCC3)c(OC)c1 | 25.1 µM (active)
Cc1cc(-c2onc3ccc(Cl)cc23)ccc1O | inactive
Sc1nc(-c2ccccc2)cn1/N=C/c1ccccc1Br | inactive
COCCCNc1nc2c(-c3cccc(C)c3)nnn2c2ccccc12 | inactive
CC(C)C[C@@H](COCc1ccc(Cl)cc1)N1CCN(C(=O)c2ccc(C(F)(F)F)cc2)CCC1=O | 31.6 µM (active)
OCCNc1c2ccccc2nc2ccccc12 | inactive
CCOC(=O)c1sc(-c2ccc(C(F)(F)F)cc2)nc1O | inactive
CCCCCCc1cc2cc(S(=O)(=O)c3ccc(Cl)cc3)c(=O)oc2cc1O | inactive
CCC(C)c1ccc(S(=O)(=O)N2CCN(C(C)CC(=O)O)CC2)cc1 (stereo unspecified) | inactive
COc1ccc(NC(=O)c2sc3nc(C)c(C(=O)Nc4ccc(C)cc4C)c(-c4ccccc4Cl)c3c2N)cc1 | inactive
CC(C)C[C@H]1CNC(=S)N1C[C@H]1CCCN1C[C@H](Cc1ccc(O)cc1)N1C[C@H](Cc2ccc(O)cc2)N(CCc2ccccc2)C1=S | 15.8 µM (active)
O=c1oc2ccc3ccccc3c2cc1-c1nnc(-c2cccs2)o1 | inactive
Cc1nc(N2N=C3/C(=C/c4ccc(F)cc4)CCCC3C2c2ccc(F)cc2)sc1C(=O)N(C)C (stereo unspecified) | inactive
NC(=O)c1c(NC(=O)C2COc3ccccc3O2)sc2c1CCN(Cc1ccccc1)C2 (stereo unspecified) | inactive
O=C(COc1ccc(Br)cc1)N1CCc2ccccc21 | inactive
CSc1nn(Cc2ccc(Cl)cc2)c(N(C(C)=O)C(C)=O)c1S(=O)(=O)c1ccccc1 | 25.1 µM (active)

SMILES | Potency
Cc1cccc(N=C(S)N2CCC(C(N)=O)(N3CCCCC3)CC2)c1C | inactive
O=C1CCCCC/C1=N/Nc1ccc(OCc2ccccc2)cc1 | inactive
Cc1cccn2c(=O)c3cc(C#N)/c(=N\C(=O)c4cccs4)n(CCCOC(C)C)c3nc12 | inactive
O=C(NC(CC(=O)N1CCN(c2ccccc2)CC1)c1ccccc1)c1ccccc1 (stereo unspecified) | inactive
CCc1nc2c(OCc3ccc(Cl)cc3Cl)cccn2c1N(C)C(C)=O | 31.6 µM (active)
O=C(O)c1ccc(NC2=C/C(=N/S(=O)(=O)c3cccs3)c3ccccc3C2=O)cc1 | 22.4 µM (active)
Cc1ccc(NC(=O)CSc2c3c(nc4ccccc24)CCCC3)cc1F | 35.5 µM (active)
CCOc1ccc(C(=O)CCN2CCOCC2)cc1 | 39.8 µM (active)
N#Cc1c(-c2cccc(Br)c2)cc(-c2ccco2)nc1O | inactive
COc1ccc(OC)c2sc(N(CCN(C)C)C(=O)/C=C/c3cccs3)nc12 | 28.2 µM (active)
COC(=O)Cn1c2ccccc2c2nc3ccccc3nc21 | inactive
Cc1c(O)ccc2c(CC(=O)N[C@@H](Cc3ccccc3)C(=O)O)cc(=O)oc12 | inactive
CCCO/C(O)=C1\C(C)=NC2=C(C(=O)CC(C)(C)C2)C1c1cccnc1 (stereo unspecified) | inactive
O=C(CNC(=S)N(CCCN1CCOCC1)Cc1cccs1)NCc1ccccc1 | inactive
CCOc1ncccc1C(=O)OCC(=O)NC(=O)NC(C)C | inactive
CN(CC(=O)Nc1c(Cl)cccc1Cl)C(=O)C1CC(=O)N(Cc2ccccc2)C1 (stereo unspecified) | inactive
Cc1noc2ncnc(N3CCCC(C(=O)Nc4cccc(C(F)(F)F)c4)C3)c12 (stereo unspecified) | 31.6 µM (active)
O=C(Nc1ccc2c(c1)OCO2)c1sc2cc(Cl)ccc2c1Cl | inactive
CCN(CC)c1ccc2c(Cl)cc(=O)oc2c1 | inactive
CCc1cc2c(CN3CCN(CC)CC3)cc(=O)oc2cc1O | inactive
C=CCO/C(O)=C1\C(C)=NC(SCC(=O)Nc2nccs2)=C(C#N)C1c1ccc(Cl)cc1 (stereo unspecified) | inactive
Cc1cccc(-n2nc(C)c3c2N=C2CCCC(O)=C2C3c2ccccn2)c1 (stereo unspecified) | inactive
